Results on 9 molecules are retold here after PubChem BioAssay (NCI).

A short description of test [1]: NCI Yeast Anticancer Drug Screen. Data for the rad50 strain (AID 155).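 Note: 0% = growth of vehicle-only cultures of the same strain.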 The following applies: S. cerevisiae rad50 strain growth inhibition, active compounds read high. The procedure, abridged: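 Readout: growth inhibition relative to vehicle-treated cultures. Compound exposure was carried out in a genetically defined yeast strain deficient in DNA damage repair.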
The nature of test [2]: NCI Yeast Anticancer Drug Screen. Data for the mec2-1 strain (AID 157). The following applies: S. cerevisiae mec2-1 strain, active compounds read high. Summed up: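 Each compound was tested on mec2-1 yeast, a strain altered in DNA damage repair or cell cycle control. Growth inhibition is reported relative to vehicle.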
The nature of test [3]: NCI Yeast Anticancer Drug Screen. Data for the sgs1 mgt1 strain (AID 161).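 Note: 0% = growth of cultures given vehicle only.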 The following applies: S. cerevisiae sgs1 mgt1 strain, active compounds read high. The procedure, abridged: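 Inhibition of yeast growth, normalised to vehicle-treated controls, is reported for a strain bearing genetic alterations in DNA damage repair.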
Test [4] can be described thus: NCI Yeast Anticancer Drug Screen. Data for the cln2 rad14 strain (AID 165).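 Note: 0% = growth equal to vehicle treated cultures.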 The following applies: S. cerevisiae cln2 rad14 strain, active compounds read high. Summed up: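 Test compounds were added to cln2 rad14 yeast cultures; inhibition of growth was then determined by comparison with vehicle treatment.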
Test [5] can be described thus: NCI Yeast Anticancer Drug Screen. Data for the bub3 strain (AID 167). The following applies: S. cerevisiae bub3 mutant strain, active compounds read high. The procedure, abridged: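 Readout: yeast growth inhibition, expressed relative to vehicle-only wells. The test organism is a mutant strain from a panel with lesions in DNA repair or checkpoint genes.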
Test [6] is described as follows: NCI Yeast Anticancer Drug Screen. Data for the mlh1 rad18 strain (AID 175). The following applies: S. cerevisiae mlh1 rad18 strain growth inhibition, active compounds read high. The procedure, abridged: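 Inhibition values reflect reduced growth of mutant yeast versus vehicle-treated controls following compound exposure; the mutations affect DNA damage repair.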
The mark [7] stands for this setting: at 5.0 µM (retest, dose inferred, filed as 0.5).
[8] abbreviates: at 50.0 µM (retest, dose inferred, filed as 5.0).

The panel holds about 79,000 compounds, 15% with a hit somewhere; the sample as a whole holds those more often. Unmarked numbers belong to inactive results. Activity calls are given as the source filed them. Cut-off read from the data, not from the text of the source: active = growth inhibition above about 70%; inactive = the rest.

On to `CCOC(=O)C(=O)Nc1nc2c(s1)C(=O)c1ccccc1C2=O`, for which the growth inhibition is 14% in test [1] (setting [7]); 96% (active) in test [1] (setting [8]); 98.5% (active) in test [1] (at 50.0 µM); 18% in test [2] (setting [7]); 98% (active) in test [2] (setting [8]); 95.8% (active) in test [2] (at 50.0 µM). The growth inhibition in test [3] (setting [7]) was 14%; in test [3] (setting [8]) it was 99% (active); in test [3] (at 50.0 µM), 96.9% (active); in test [4] (setting [7]), -3%; in test [4] (setting [8]), 89% (active); in test [4] (at 50.0 µM) it was 90% (active). Moreover, the growth inhibition was 46% in test [5] (setting [7]); 96% (active) in test [5] (setting [8]); 98.5% (active) in test [5] (at 50.0 µM); 17% in test [6] (setting [7]); 94% (active) in test [6] (setting [8]); 96.3% (active) in test [6] (at 50.0 µM).

In the case of `COc1ccc(/C=C2\N=C(c3ccco3)OC2=O)cc1Br`, the growth inhibition in test [1] (setting [7]) is 16%; in test [1] (setting [8]), 2%; in test [1] (at 50.0 µM), -4.8%; in test [2] (setting [7]), -17%; in test [2] (setting [8]), -4%; in test [2] (at 50.0 µM), 5.85%. Moreover, the growth inhibition in test [3] (setting [7]) was -1%; in test [3] (setting [8]), 12%; in test [3] (at 50.0 µM) it was 11%; in test [4] (setting [7]), 30%; in test [4] (setting [8]), 22%; in test [4] (at 50.0 µM) it was 4.8%. Besides, the growth inhibition is 5% in test [5] (setting [7]); 13% in test [5] (setting [8]); 27.1% in test [5] (at 50.0 µM); -7% in test [6] (setting [7]); -32% in test [6] (setting [8]); 5.65% in test [6] (at 50.0 µM).

As to `N#C/C(=C/c1cc(I)cc(I)c1O)C(N)=O`, the growth inhibition is 42% in test [1] (setting [7]); 87% (active) in test [1] (setting [8]); 79.8% (active) in test [1] (at 50.0 µM); 39% in test [2] (setting [7]); 92% (active) in test [2] (setting [8]); 58.6% in test [2] (at 50.0 µM). Moreover, the growth inhibition is 69% in test [3] (setting [7]); 97% (active) in test [3] (setting [8]); 78.8% (active) in test [3] (at 50.0 µM); 41% in test [4] (setting [7]); 90% (active) in test [4] (setting [8]); 61.2% in test [4] (at 50.0 µM). Moreover, the growth inhibition is 44% in test [5] (setting [7]); 96% (active) in test [5] (setting [8]); 80.2% (active) in test [5] (at 50.0 µM); 66% in test [6] (setting [7]); 97% (active) in test [6] (setting [8]); 71.2% (active) in test [6] (at 50.0 µM).

Turning to `O=C(CC(=O)c1ccccc1NC1=Cc2ccccc2C(=O)C1=O)C(=O)NC1=C(Cl)C(=O)c2ccccc2C1=O`, the growth inhibition in test [1] (setting [7]) is 36%; in test [1] (setting [8]), 92% (active); in test [1] (at 50.0 µM), 88% (active); in test [2] (setting [7]), 21%; in test [2] (setting [8]), 82% (active); in test [2] (at 50.0 µM) it was 86.2% (active). Moreover, the growth inhibition was 14% in test [3] (setting [7]); 86% (active) in test [3] (setting [8]); 85.7% (active) in test [3] (at 50.0 µM); 16% in test [4] (setting [7]); 66% in test [4] (setting [8]); 82.7% (active) in test [4] (at 50.0 µM). Moreover, the growth inhibition in test [5] (setting [7]) was 14%; in test [5] (setting [8]), 94% (active); in test [5] (at 50.0 µM), 84.9% (active); in test [6] (setting [7]) it was 37%; in test [6] (setting [8]), 90% (active); in test [6] (at 50.0 µM), 86.2% (active).

Take `CN(C)c1ccc(N=Nc2ccc(/C=C3\CCOC3=O)cc2)cc1`: the growth inhibition is -4% in test [1] (setting [7]); 4% in test [1] (setting [8]); -3.65% in test [1] (at 50.0 µM); -5% in test [2] (setting [7]); -1% in test [2] (setting [8]); 19.4% in test [2] (at 50.0 µM). Also, the growth inhibition in test [3] (setting [7]) was -6%; in test [3] (setting [8]) it was -6%; in test [3] (at 50.0 µM), -0.65%; in test [4] (setting [7]) it was -3%; in test [4] (setting [8]) it was 4%; in test [4] (at 50.0 µM) it was 37.2%. Besides, the growth inhibition in test [5] (setting [7]) was -3%; in test [5] (setting [8]) it was 7%; in test [5] (at 50.0 µM), -2.45%; in test [6] (setting [7]) it was -1%; in test [6] (setting [8]), 3%; in test [6] (at 50.0 µM), 12.4%.

As to `CCC(C)NCCNc1cc(OC)cc2cccnc12` (configuration not stated), the growth inhibition in test [1] (setting [7]) was 10%; in test [1] (setting [8]), 13%; in test [1] (at 50.0 µM), 42.9%; in test [2] (setting [7]), 1%; in test [2] (setting [8]), 0%; in test [2] (at 50.0 µM), 27%. In addition, the growth inhibition in test [3] (setting [7]) was 7%; in test [3] (setting [8]) it was 10%; in test [3] (at 50.0 µM), 21%; in test [4] (setting [7]) it was 16%; in test [4] (setting [8]), -5%; in test [4] (at 50.0 µM), -26.6%. Also, the growth inhibition in test [5] (setting [7]) is -1%; in test [5] (setting [8]) it was -1%; in test [5] (at 50.0 µM), 35%; in test [6] (setting [7]) it was 10%; in test [6] (setting [8]) it was 33%; in test [6] (at 50.0 µM), 51.1%.

As to `CC(=O)OCCSCCOC(C)=O`, the growth inhibition in test [1] (setting [7]) is 20%; in test [1] (setting [8]), 90% (active); in test [1] (at 50.0 µM), 76.4% (active); in test [2] (setting [7]), -1%; in test [2] (setting [8]), 84% (active); in test [2] (at 50.0 µM), 29.4%. In addition, the growth inhibition in test [3] (setting [7]) was 6%; in test [3] (setting [8]), 88% (active); in test [3] (at 50.0 µM) it was 81% (active); in test [4] (setting [7]), 7%; in test [4] (setting [8]) it was 23%; in test [4] (at 50.0 µM) it was 12.2%. Besides, the growth inhibition in test [5] (setting [7]) was 7%; in test [5] (setting [8]), 88% (active); in test [5] (at 50.0 µM) it was 39%; in test [6] (setting [7]), 7%; in test [6] (setting [8]), 90% (active); in test [6] (at 50.0 µM), 78.3% (active).

For `COC(=O)c1c(COC(=O)NC(C)C)c2n(c1C)CS(=O)(=O)C2`, the growth inhibition in test [1] (setting [7]) is -38%; in test [1] (setting [8]) it was -8%; in test [1] (at 50.0 µM), 97.3% (active); in test [2] (setting [7]) it was 3%; in test [2] (setting [8]), 5%; in test [2] (at 50.0 µM), 98.5% (active). In addition, the growth inhibition was -3% in test [3] (setting [7]); 31% in test [3] (setting [8]); 98.4% (active) in test [3] (at 50.0 µM); -6% in test [4] (setting [7]); -20% in test [4] (setting [8]); 98% (active) in test [4] (at 50.0 µM). Further, the growth inhibition in test [5] (setting [7]) is -18%; in test [5] (setting [8]), 3%; in test [5] (at 50.0 µM) it was 97% (active); in test [6] (setting [7]), -35%; in test [6] (setting [8]), -32%; in test [6] (at 50.0 µM), 97.7% (active).

As for `O=C(O)c1ccc([N+](=O)[O-])cc1.[Ag]`, the growth inhibition is 99% (active) in test [1] (setting [7]); 99% (active) in test [1] (setting [8]); 98.8% (active) in test [1] (at 50.0 µM); 100% (active) in test [2] (setting [7]); 99% (active) in test [2] (setting [8]); 99.3% (active) in test [2] (at 50.0 µM). For the same molecule, the growth inhibition was 99% (active) in test [3] (setting [7]); 99% (active) in test [3] (setting [8]); 99.5% (active) in test [3] (at 50.0 µM); 99% (active) in test [4] (setting [7]); 99% (active) in test [4] (setting [8]); 98.9% (active) in test [4] (at 50.0 µM). The growth inhibition in test [5] (setting [7]) was 99% (active); in test [5] (setting [8]), 99% (active); in test [5] (at 50.0 µM) it was 99.2% (active); in test [6] (setting [7]), 99% (active); in test [6] (setting [8]), 99% (active); in test [6] (at 50.0 µM), 99.2% (active).
